The record followed here is PMC7819943, “Rice protein-binding microarrays: a tool to detect cis-acting elements near promoter regions in rice”.

In all, about 68,000 sequences were measured (“fluorescence intensity (a.u.)”: median about 9,100, highest 2% from about 16,000 on). For the sample, the highest values were picked, then their nearest neighbours and some sequences at random.

OsWRKY34, sequence (Q0JBA9 entry or part of it): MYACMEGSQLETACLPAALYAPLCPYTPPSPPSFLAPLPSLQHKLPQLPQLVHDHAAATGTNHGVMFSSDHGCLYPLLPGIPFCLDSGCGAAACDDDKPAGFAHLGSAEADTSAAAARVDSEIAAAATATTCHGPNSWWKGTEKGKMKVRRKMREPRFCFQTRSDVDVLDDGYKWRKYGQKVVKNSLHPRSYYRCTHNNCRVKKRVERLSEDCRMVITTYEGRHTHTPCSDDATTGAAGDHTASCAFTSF

The target in this assay is OsWRKY34 (Oryza sativa, UniProt Q0JBA9 1-250). The experiment in a line: protein-binding microarray (RPBM); PBS, 2% BSA, 51.3 ng/ul salmon testes DNA, 50 uM zinc acetate, 200 nM TF, 25 C, 1 h; high values mean tight binding. The note with it: protein: recombinant; tags: N-terminal polyhistidine and DsRed monomer fusion (pET32a); label: CyDye5-dUTP incorporated in the synthesized complementary strand; 3' TTTTT single-stranded linker to array surface; dsDNA, one strand shown. The method, boiled down:
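A custom Agilent array was converted to double-stranded form by primer extension with Cy5-dUTP and blocked with 2% BSA. Protein at 200 nM in PBS with 2% BSA, salmon testes DNA and 50 µM zinc acetate was applied for 1 h at 25 °C, followed by washing. The proteins were polyhistidine–DsRed N-terminal fusions of transcription factors, expressed in E. coli BL21-CodonPlus and Ni–NTA-purified. The binding signal is per-feature fluorescence intensity (arbitrary units) from an Axon 4000B scanner.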
For “CCTCTCACTGCTAGTGCCCCACACCGTTCTTCGCTGCCCACGGAGTCACCTAGTGCAG”, the binding signal was 11800 fluorescence intensity (a.u.).
In the case of “ACCCATTACAACCCTGTAGTACATGCCACACCGTTTGACACGGAGTCACCTAGTGCAG” it was 10800 fluorescence intensity (a.u.); in that of “GTTGTTTGGTTGCGTGAGGAGAGGAGGAGGAGGAGGAGGACGGAGTCACCTAGTGCAG”, 8200 fluorescence intensity (a.u.); in that of “CTGTTGGTCAATCGCCGAACTTACCGCCGCGCCGGCCATGCGGAGTCACCTAGTGCAG”, 9410 fluorescence intensity (a.u.).
In the case of “TTTGTTGGTTGGTTTGACCCTTCCTAATCCTACCTTTGGTCGGAGTCACCTAGTGCAG” it was 8160 fluorescence intensity (a.u.).
The result for “CGTTATTCCGCTGTTGTTTTTTTTTTCTTTTGTAAGTATGCGGAGTCACCTAGTGCAG” reads 17500 fluorescence intensity (a.u.); that for “TTCTTTTGTTGTGTGGGTGTATGTTTTGGTTATGTGCATTCGGAGTCACCTAGTGCAG”, 8810 fluorescence intensity (a.u.); that for “CGGGGAGTCGTTGCTGTTCTTGTTCTTGGTCGAGGTTGAGCGGAGTCACCTAGTGCAG”, 14500 fluorescence intensity (a.u.).
On to “TTCACCCCGCTGCTCCGACGTCCTAGCCATCGCCGCCGCCCGGAGTCACCTAGTGCAG”, for which the binding signal was 8600 fluorescence intensity (a.u.).
Take “AATGTATGATGCCGTTGACTTTTCGACTAACGTTTGACCACGGAGTCACCTAGTGCAG”: the binding signal is 29200 fluorescence intensity (a.u.).
The result for “CCGCCATCGCTACCCTCGGTCGTCGCTTGCCCCGACGACCCGGAGTCACCTAGTGCAG” reads 8180 fluorescence intensity (a.u.); that for “CCCACACGCGCTCCATGCATCTCCACCACGCTCCATGTGTCGGAGTCACCTAGTGCAG”, 11000 fluorescence intensity (a.u.); that for “GTGGGGTCGGGTACTCGCGTGGGCCCACCTGGCCGGTCAACGGAGTCACCTAGTGCAG”, 10200 fluorescence intensity (a.u.).
The result for “GTTGACTTTTTTTCACATGTTTGACCATTCATCTTATTCACGGAGTCACCTAGTGCAG” reads 13400 fluorescence intensity (a.u.); that for “AACCCTAGCTCTTCACAGCTTCCATGGCTCTTCTCTCTCTCGGAGTCACCTAGTGCAG”, 12500 fluorescence intensity (a.u.).
In the case of “GCATCGACCGCGCGCGTATACGTTAACGCTCACCTTTGTTCGGAGTCACCTAGTGCAG”, the binding signal was 9420 fluorescence intensity (a.u.).
In the case of “TCGTGGTGGTGGTGGTGGTGGAAGTTAGGGTTTGAGGGTTCGGAGTCACCTAGTGCAG” it was 17300 fluorescence intensity (a.u.); in that of “AACCGAAATCACTTTGGCAGCATGTTTTCCTCTGTAACCACGGAGTCACCTAGTGCAG”, 9350 fluorescence intensity (a.u.).
The result for “GTTGGTTGGTTGGTTGGTTGGCTTCTTCTCGGTTTGTTCGCGGAGTCACCTAGTGCAG” reads 25000 fluorescence intensity (a.u.); that for “GTATTTTCGATTGTTTACACTATAATTAGACTGTTTTATACGGAGTCACCTAGTGCAG”, 8600 fluorescence intensity (a.u.); that for “TGTTTGGTTGGGATACATGGGAATTTTGGTAGGATGGGGACGGAGTCACCTAGTGCAG”, 12700 fluorescence intensity (a.u.).
“GTCGGGCGGGAGCGGTGCAGGGTGGAGGAGGTGGGCGGGGCGGAGTCACCTAGTGCAG”: the binding signal was 22900 fluorescence intensity (a.u.).
As to “TTAATACTTACTACTTGTCTGCTTTGAGTTTTTTGTTTAACGGAGTCACCTAGTGCAG”, the binding signal was 9060 fluorescence intensity (a.u.).
For the sequence “ACACACTACTACTACTCTTCTCCCTCTCCATCTCTTCCCTCGGAGTCACCTAGTGCAG”, the binding signal is 8320 fluorescence intensity (a.u.).
The result for “GCGATGGGAGGTGGGCGACGCGAGGGAGAGGGGAGAGGGGCGGAGTCACCTAGTGCAG” reads 18500 fluorescence intensity (a.u.); that for “CCCTCCGCTGAGGTTGCGGTTGATGATCTTTCATCAGTGACGGAGTCACCTAGTGCAG”, 8590 fluorescence intensity (a.u.).
Consider “TGGTGTTGTCGGTGTGTGGGTGGTGATATACTTTTTTTTTCGGAGTCACCTAGTGCAG”, for which the binding signal is 11600 fluorescence intensity (a.u.).
In the case of “GCGGCGGTGGTTAGGGTTTGGGGCTCGTCGGCGTCGGCGACGGAGTCACCTAGTGCAG” it was 10900 fluorescence intensity (a.u.); in that of “TCGTTTGATGCGATTTCGGCGGCGATCACCACCACCACCACGGAGTCACCTAGTGCAG”, 8160 fluorescence intensity (a.u.).
Consider “TGGATACTTGGCGTTGGTGGGCTGGTTCTTATTGGATACGCGGAGTCACCTAGTGCAG”, for which the binding signal is 8120 fluorescence intensity (a.u.).
The result for “GATCGTTTCTATTCCTAATTCGTTTTCTTTATACTCCCTCCGGAGTCACCTAGTGCAG” reads 11100 fluorescence intensity (a.u.); that for “CAATCCGGACCATATAAGTGTTTTCCTTTTTTAATTCTTTCGGAGTCACCTAGTGCAG”, 11300 fluorescence intensity (a.u.).
In the case of “GTTTCTTGGTCGTGGGGTCGAGGAGGTGGTGGGTGGTGGTCGGAGTCACCTAGTGCAG” it was 14800 fluorescence intensity (a.u.); in that of “GTCATTTATTTTTACCAACGTTTGACTATTCGTCTTATTTCGGAGTCACCTAGTGCAG”, 9430 fluorescence intensity (a.u.); in that of “GTTTTTAATTTCGATAATATTTGATTCTGTTTTCGTGTCCCGGAGTCACCTAGTGCAG”, 8930 fluorescence intensity (a.u.).
Take “TCGTGTTGGTGGTGGTGGTGGTGTGCGGGCGGGCGGGCGCCGGAGTCACCTAGTGCAG”: the binding signal was 33300 fluorescence intensity (a.u.).
The result for “CACCGTTGACTTTTTAGCACATATTTGACCGTTTGTCTTTCGGAGTCACCTAGTGCAG” reads 39100 fluorescence intensity (a.u.); that for “GGGGATTTTTGTACGCTCACGGCATTTTTTTTGTCAGCGACGGAGTCACCTAGTGCAG”, 17500 fluorescence intensity (a.u.).
Regarding “AAAGCCGTCGTATTGTCATCCGCCGCTCGCTGACTCATTCCGGAGTCACCTAGTGCAG”, the binding signal was 8310 fluorescence intensity (a.u.).
The result for “GGAGCATGTTCAACCATTCATTGTTTTCTCTATTGCATAACGGAGTCACCTAGTGCAG” reads 8070 fluorescence intensity (a.u.); that for “CAACCTCTCCGGGGCGGGGCTGGCCGGCGAGCTGGCGGCGCGGAGTCACCTAGTGCAG”, 9150 fluorescence intensity (a.u.).
The result for “CGGAGGCATGGGGAGGCTGCTGCGGCGCCAATTGTGGCCACGGAGTCACCTAGTGCAG” reads 8860 fluorescence intensity (a.u.).
